Test results published in PubChem BioAssay (NCATS).
Results filed as inconclusive are left out. Active and inactive are the calls of the source. Calls come from the whole dose curve; as a rule, active = well fitted curve in the direction sought with a large enough effect; inconclusive = small, poorly fitted or top-dose-only effect, or another doubt; inactive = no such curve, though single readings can be large; an effect the other way counts as inactive or inconclusive.

What was measured:
[1] = target: ATP-dependent 6-phosphofructokinase (Trypanosoma brucei brucei) (UniProt O15648); assay: qHTS Assay to Find Inhibitors of T. brucei phosphofructokinase: hit validation (AID 492961);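 note: luminescence reports ADP formed as PFK phosphorylates fructose-6-phosphate with ATP; % is set by controls: 0 for no effect and ±100 for the full control effect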
How it was run: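 Reaction: 0.1 M triethanolamine pH 8.0, 5 mM MgCl2, F6P 0.5 mM, ATP 0.1 mM, PFK 1.25 nM, 45 min RT. Read-out: ADP-Glo luminescence. Analysis: concentration-response fits, classed by r2 and efficacy.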

[2] = qHTS profiling for inhibitors of Plasmodium falciparum proliferation (AID 504749); note: potency is the fitted concentration of half-maximal effect;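 for activity, negative = inhibition: 0% = DMSO vehicle and full inhibition = artemisinin control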; for all read-outs here: nearly all actives have a fitted effect of over 60% in size; conditions: P. falciparum in erythrocytes, SYBR Green DNA, 72 h; for activity, negative = inhibition: at 28.7 µM (top of the series)
How it was run: (§1)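 Fluorescence of SYBR Green-bound parasite DNA, read at 485/535 nm, served as the growth measure. Infected erythrocytes were cultured with compound 72 h; artemisinin (0.29 uM) and DMSO wells defined the normalization range.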

3D7 = assay: as above; conditions: P. falciparum in erythrocytes, SYBR Green DNA, 72 h; series mostly up to 28.7 µM
How it was run: as §1

AA1029 = assay: as above; conditions: P. falciparum in erythrocytes, SYBR Green DNA, 72 h; series mostly up to 28.7 µM
How it was run: as §1

AS120 = assay: as above; conditions: P. falciparum in erythrocytes, SYBR Green DNA, 72 h; series mostly up to 28.7 µM
How it was run: as §1

ATS189 = assay: as above; conditions: P. falciparum in erythrocytes, SYBR Green DNA, 72 h; series mostly up to 28.7 µM
How it was run: as §1

CP185 = assay: as above; conditions: P. falciparum in erythrocytes, SYBR Green DNA, 72 h; series mostly up to 28.7 µM
How it was run: as §1

CP191 = assay: as above; conditions: P. falciparum in erythrocytes, SYBR Green DNA, 72 h; series mostly up to 28.7 µM
How it was run: as §1

CP194 = assay: as above; conditions: P. falciparum in erythrocytes, SYBR Green DNA, 72 h; series mostly up to 28.7 µM
How it was run: as §1

CP217 = assay: as above; conditions: P. falciparum in erythrocytes, SYBR Green DNA, 72 h; series mostly up to 28.7 µM
How it was run: as §1

CP237 = assay: as above; conditions: P. falciparum in erythrocytes, SYBR Green DNA, 72 h; series mostly up to 28.7 µM
How it was run: as §1

CP238 = assay: as above; conditions: P. falciparum in erythrocytes, SYBR Green DNA, 72 h; series mostly up to 28.7 µM
How it was run: as §1

CP252 = assay: as above; conditions: P. falciparum in erythrocytes, SYBR Green DNA, 72 h; series mostly up to 28.7 µM
How it was run: as §1

CP265 = assay: as above; conditions: P. falciparum in erythrocytes, SYBR Green DNA, 72 h; series mostly up to 28.7 µM
How it was run: as §1

CP286 = assay: as above; conditions: P. falciparum in erythrocytes, SYBR Green DNA, 72 h; series mostly up to 28.7 µM
How it was run: as §1

DFO2036 = assay: as above; conditions: P. falciparum in erythrocytes, SYBR Green DNA, 72 h; series mostly up to 28.7 µM
How it was run: as §1

DIV30 = assay: as above; conditions: P. falciparum in erythrocytes, SYBR Green DNA, 72 h; series mostly up to 28.7 µM
How it was run: as §1

Dd2 = assay: as above; conditions: P. falciparum in erythrocytes, SYBR Green DNA, 72 h; series mostly up to 28.7 µM
How it was run: as §1

N140 = assay: as above; conditions: P. falciparum in erythrocytes, SYBR Green DNA, 72 h; series mostly up to 28.7 µM
How it was run: as §1

P94_40 = assay: as above; conditions: P. falciparum in erythrocytes, SYBR Green DNA, 72 h; series mostly up to 28.7 µM
How it was run: as §1

ATP-dependent 6-phosphofructokinase (Trypanosoma brucei brucei), sequence (O15648 whole entry, looked up): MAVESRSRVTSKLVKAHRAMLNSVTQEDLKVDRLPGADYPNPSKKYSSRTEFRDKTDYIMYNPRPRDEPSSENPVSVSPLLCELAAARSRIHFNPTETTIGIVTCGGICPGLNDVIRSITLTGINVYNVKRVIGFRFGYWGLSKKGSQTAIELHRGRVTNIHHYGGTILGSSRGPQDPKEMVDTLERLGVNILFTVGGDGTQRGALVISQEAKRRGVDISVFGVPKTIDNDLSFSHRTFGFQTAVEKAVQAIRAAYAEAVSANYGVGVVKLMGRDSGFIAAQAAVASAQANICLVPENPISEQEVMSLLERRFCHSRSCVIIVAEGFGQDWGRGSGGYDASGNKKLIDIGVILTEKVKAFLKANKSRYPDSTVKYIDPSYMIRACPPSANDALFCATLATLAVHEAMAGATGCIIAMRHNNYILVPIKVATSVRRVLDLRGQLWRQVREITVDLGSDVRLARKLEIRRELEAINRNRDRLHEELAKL

C=C(CC[C@@H](C)[C@H]1CCC2[C@]1(C)CC[C@]13C[C@@]14CCC(OC(=O)/C=C/c1ccc(O)c(OC)c1)C(C)(C)[C@@H]4CC[C@@]23C)C(C)C (some centres undefined)
inactive: Potency [1] | activity, negative = inhibition ([2]; parasite line A) 3.06% | activity, negative = inhibition ([2]; parasite line B) 1.72% | Potency (3D7) | Potency (AA1029) | Potency (AS120) | Potency (ATS189) | Potency (CP185) | Potency (CP191) | Potency (CP194) | Potency (CP217) | Potency (CP237) | Potency (CP238) | Potency (CP252) | Potency (CP265) | Potency (CP286) | Potency (DFO2036) | Potency (DIV30) | Potency (Dd2) | Potency (N140) | Potency (P94_40)

Nc1nc(/C(=C/CC(=O)O)C(=O)NC2C(=O)N3C(C(=O)O)=CCSC23)cs1 (centres undefined)
inactive: Potency [1] | activity, negative = inhibition ([2]; parasite line A) -3.7% | activity, negative = inhibition ([2]; parasite line B) 3.34% | Potency (3D7) | Potency (AA1029) | Potency (AS120) | Potency (ATS189) | Potency (CP185) | Potency (CP191) | Potency (CP194) | Potency (CP217) | Potency (CP237) | Potency (CP238) | Potency (CP252) | Potency (CP265) | Potency (CP286) | Potency (DFO2036) | Potency (DIV30) | Potency (Dd2) | Potency (N140) | Potency (P94_40)

CCC(C(=O)C(C)C(O)C(C)CCc1ccc(C)c(O)c1C(=O)O)C1OC(CC)(C2CC[C@@](O)(CC)C(C)O2)CC1C (some centres undefined)
inactive: Potency [1]
active: Potency ([2]; parasite line A) 0.794 µM | Potency ([2]; parasite line B) 1.12 µM | Potency (3D7) 0.447 µM | Potency (AA1029) 0.708 µM | Potency (AS120) 0.398 µM | Potency (ATS189) 1.26 µM | Potency (CP185) 1.12 µM | Potency (CP191) 0.708 µM | Potency (CP194) 0.849 µM | Potency (CP217) 1 µM | Potency (CP237) 0.562 µM | Potency (CP238) 1 µM | Potency (CP252) 0.794 µM | Potency (CP265) 0.891 µM | Potency (CP286) 0.631 µM | Potency (DFO2036) 1 µM | Potency (DIV30) 0.601 µM | Potency (Dd2) 0.794 µM | Potency (N140) 0.562 µM | Potency (P94_40) 0.316 µM

C[N+]12CCCC[C@@H]1CCC(=C(c1cccs1)c1cccs1)C2 (some centres undefined)
active: Potency ([2]; parasite line A) 10 µM | Potency ([2]; parasite line B) 12.6 µM | Potency (3D7) 12.6 µM | Potency (AA1029) 8.91 µM | Potency (AS120) 10 µM | Potency (CP185) 8.91 µM | Potency (CP191) 8.91 µM | Potency (CP217) 7.94 µM | Potency (CP286) 6.31 µM | Potency (DFO2036) 10 µM | Potency (DIV30) 12 µM | Potency (N140) 12.6 µM | Potency (P94_40) 7.94 µM
inactive: Potency [1]

C/C(=C(/CCO)SS/C(CCO)=C(\C)N(C=O)Cc1cnc(C)nc1N)N(C=O)Cc1cnc(C)nc1N
inactive: Potency [1] | activity, negative = inhibition ([2]; parasite line A) -6.53% | activity, negative = inhibition ([2]; parasite line B) -3.11% | Potency (3D7) | Potency (AA1029) | Potency (AS120) | Potency (ATS189) | Potency (CP185) | Potency (CP191) | Potency (CP194) | Potency (CP217) | Potency (CP237) | Potency (CP238) | Potency (CP252) | Potency (CP265) | Potency (CP286) | Potency (DFO2036) | Potency (DIV30) | Potency (Dd2) | Potency (N140) | Potency (P94_40)

COc1ccc(S(=O)(=O)N2c3ccc(Cl)cc3[C@](O)(c3ccccc3Cl)[C@@H]2C(=O)N2CCC[C@H]2C(N)=O)cc1OC
inactive: Potency [1] | activity, negative = inhibition ([2]; parasite line A) -28.5% | activity, negative = inhibition ([2]; parasite line B) -6.86% | Potency (3D7) | Potency (ATS189) | Potency (CP185) | Potency (CP191) | Potency (CP194) | Potency (CP217) | Potency (CP238) | Potency (CP252) | Potency (CP265) | Potency (CP286) | Potency (DFO2036) | Potency (DIV30) | Potency (Dd2)

C=C[C@@]1(C)C[C@H](OC(=O)CSC(C)(C)CNC(=O)[C@@H](N)C(C)C)[C@@]2(C)C(C)CC[C@@]3(CCC(=O)[C@@H]32)[C@H](C)[C@H]1O (some centres undefined)
inactive: Potency [1]
active: Potency ([2]; parasite line A) 3.16 µM | Potency ([2]; parasite line B) 1.41 µM | Potency (3D7) 8.91 µM | Potency (AA1029) 1.58 µM | Potency (AS120) 3.55 µM | Potency (ATS189) 11.2 µM | Potency (CP185) 1.41 µM | Potency (CP191) 3.98 µM | Potency (CP194) 1.9 µM | Potency (CP217) 5.62 µM | Potency (CP237) 1.41 µM | Potency (CP238) 5.01 µM | Potency (CP252) 1.26 µM | Potency (CP286) 0.447 µM | Potency (DFO2036) 0.631 µM | Potency (DIV30) 7.57 µM | Potency (Dd2) 0.282 µM | Potency (N140) 1.41 µM | Potency (P94_40) 1.58 µM

Clc1ccc(CS[C@@H](Cn2ccnc2)c2ccc(Cl)cc2Cl)cc1
active: Potency ([2]; parasite line A) 3.16 µM | Potency ([2]; parasite line B) 2.24 µM | Potency (3D7) 2.82 µM | Potency (AA1029) 3.55 µM | Potency (AS120) 1.26 µM | Potency (ATS189) 3.16 µM | Potency (CP185) 3.98 µM | Potency (CP191) 3.55 µM | Potency (CP194) 5.1 µM | Potency (CP217) 3.16 µM | Potency (CP237) 1.78 µM | Potency (CP252) 3.98 µM | Potency (CP265) 3.16 µM | Potency (CP286) 3.55 µM | Potency (DFO2036) 3.16 µM | Potency (DIV30) 3.22 µM | Potency (Dd2) 4.47 µM | Potency (N140) 1.41 µM | Potency (P94_40) 3.55 µM
inactive: Potency [1]
